# Whole data set: some 18,000 sequences, median “log2 normalized intensity” near 0.39, cut for the highest 2% near 6.6. The full list was thinned out, with the highest values kept by preference.
# Molecular target: T1, HNF4alpha2 (COS-7 nuclear extract) (Homo sapiens, UniProt P41235 1-474)
# T1 sequence: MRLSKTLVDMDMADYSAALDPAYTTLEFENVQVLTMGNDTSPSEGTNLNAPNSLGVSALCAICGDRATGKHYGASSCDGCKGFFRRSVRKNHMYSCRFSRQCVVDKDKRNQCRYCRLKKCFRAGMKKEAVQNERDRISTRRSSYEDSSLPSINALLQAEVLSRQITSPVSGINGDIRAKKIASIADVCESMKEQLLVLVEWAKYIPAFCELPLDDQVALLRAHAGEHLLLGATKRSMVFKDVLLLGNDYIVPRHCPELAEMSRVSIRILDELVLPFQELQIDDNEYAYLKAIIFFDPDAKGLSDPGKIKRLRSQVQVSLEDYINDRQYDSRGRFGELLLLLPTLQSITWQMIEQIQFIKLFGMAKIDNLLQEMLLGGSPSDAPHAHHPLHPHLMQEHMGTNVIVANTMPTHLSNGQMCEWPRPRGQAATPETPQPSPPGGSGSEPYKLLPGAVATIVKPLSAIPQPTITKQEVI
# Assay: protein-binding microarray; COS-7 nuclear extract on double-stranded Agilent 4x180k PBM; binding buffer, salt, pH and temperature not given in the material; high values mean tight binding
# Conditions: chain copies: 2; label: 3' end of strand 1 on the slide; dsDNA, one strand shown
# Summary of the method: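 A custom Agilent SurePrint G3 4x180k array, spotted in quadruplicate with ~44,000 test sequences as ~60-nt oligonucleotides made double-stranded, was incubated with nuclear extracts. The extracts came from COS-7 cells transiently transfected by CaPO4 with a human HNF4α isoform expression vector. Bound HNF4α was imaged on an Agilent G2565CA scanner at 2-µm resolution, and the binding signal was taken as Agilent software's background-corrected, normalized gProcessedSignal.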
row,Sequence,binding signal [log2 normalized intensity]
1,TTACTCATGTGGTCCTAAGACTAACCTTTGGCCTAGGGAGATTAGAGTATCGGTCGA,3.37
2,TCCTCCCCTCCCCTCCCCCCACTCAAAATAGCCTAGGGAGATTAGAGTATCGGTCGA,6.79
3,CCTTTGACCTTCGGCTTCCCCAGAGAAAGAGCCTAGGGAGATTAGAGTATCGGTCGA,3.03
4,ACCCCACGGAGCTGCCTCACATGAGCTAGAGCCTAGGGAGATTAGAGTATCGGTCGA,-0.873
5,TATCTTGTGACCTTTGACTCATTATCCCCCGCCTAGGGAGATTAGAGTATCGGTCGA,6.24
6,CTCTAACCACTTTGAAATAGTGACCTCTGCGCCTAGGGAGATTAGAGTATCGGTCGA,4.36
7,TTCCCTAAGATTCTGGTCAAAGGTCAATGAGCCTAGGGAGATTAGAGTATCGGTCGA,7.36
8,GCCCCTGGCTGGGCCCTGACCTCAAGTGACGCCTAGGGAGATTAGAGTATCGGTCGA,1.91
9,CTCCAAACATCTTTGGTATGGACTGATATTGCCTAGGGAGATTAGAGTATCGGTCGA,1.5
10,ATGCCCCATGGTAAGAACTACAGTTGACCTGCCTAGGGAGATTAGAGTATCGGTCGA,4.18
11,TCACAAAGGGCTGAGGTTAAAGTCCACATTGCCTAGGGAGATTAGAGTATCGGTCGA,7.04
12,GGATCCCATTCATGTGGGTCAACAGACAAAGCCTAGGGAGATTAGAGTATCGGTCGA,0.575
13,AGTACCTCTCAAAAATCTCACTCACCCTAAGCCTAGGGAGATTAGAGTATCGGTCGA,-0.279
14,CACCTTCTTCCTAGGCAATCCCATGACCTTGCCTAGGGAGATTAGAGTATCGGTCGA,3.25
15,CAAACAGCTTAGGGTTCAAACTCCAGCTCTGCCTAGGGAGATTAGAGTATCGGTCGA,3.29
16,CAATAAGCAATACATTGAACTTTGAACACCGCCTAGGGAGATTAGAGTATCGGTCGA,6.91
17,AAAGCTGGCTGGCGGCTAGTGTACAGGTGAGCCTAGGGAGATTAGAGTATCGGTCGA,1.06
18,ATCTTGGGTTAGGCCTTTAGAGGATTTACTGCCTAGGGAGATTAGAGTATCGGTCGA,-0.708
19,AACTACAGTTGACCTTTGAACACCACAAGTGCCTAGGGAGATTAGAGTATCGGTCGA,7.56
20,TGCTTATCAGTGTACCTGTCCCTACTCAATGCCTAGGGAGATTAGAGTATCGGTCGA,0.371
21,ACTGCATTCCCTTTCTCCTCCCCTCCCCTCGCCTAGGGAGATTAGAGTATCGGTCGA,4.31

row,Sequence,binding signal [log2 normalized intensity]
1,TCTGTTTGATTCCATGCTGATAATGGAATTGCCTAGGGAGATTAGAGTATCGGTCGA,0.756
2,AAAAGGATGCTAGGTTTGTGAGTCCAAAGGGCCTAGGGAGATTAGAGTATCGGTCGA,4.16
3,GGCTGAATGGGCAAAGGTCACAAGAGGTGCGCCTAGGGAGATTAGAGTATCGGTCGA,4.6
4,GAGAGTTCCCTTGGAATGCCAGATGACCTTGCCTAGGGAGATTAGAGTATCGGTCGA,4.14
5,CATGGGTCTCTTCCTCAGTTTGTTCTTGGGGCCTAGGGAGATTAGAGTATCGGTCGA,1.18
6,TAAGTTTAAGTCCAGAAAAGACCAAAAAGGGCCTAGGGAGATTAGAGTATCGGTCGA,0.39
7,CTCTCGTCACCTCCACCCACCCGTGCATCAGCCTAGGGAGATTAGAGTATCGGTCGA,4.68
8,CTGAATAAAACAAACTCATTTTGATCTTTGGCCTAGGGAGATTAGAGTATCGGTCGA,2.24
9,GCTGGAACTCCTCCGGTCAAGATCAAGTGGGCCTAGGGAGATTAGAGTATCGGTCGA,0.207
10,AAGGTTGGTTTTTGGAGACAGGAGTAGTCAGCCTAGGGAGATTAGAGTATCGGTCGA,1.3
11,TGTGATGTGAAGAGTGTGGACTTTCACCTCGCCTAGGGAGATTAGAGTATCGGTCGA,8.12
12,ACCGACCTTTGGTTCCTGAACTCAAACCCCGCCTAGGGAGATTAGAGTATCGGTCGA,2.57
13,TGGACTTTGCACTAAAAGCCATGAGAAGGTGCCTAGGGAGATTAGAGTATCGGTCGA,4.84
14,GGGGCAGGTAAGTACCAATATTTGTTAAGTGCCTAGGGAGATTAGAGTATCGGTCGA,1.08
15,ATTCCCTCCAGCAGGGGATGCCCTTTGACCGCCTAGGGAGATTAGAGTATCGGTCGA,8.91
16,CAGGACTGCGTAACTTACAGTGCACTTTGAGCCTAGGGAGATTAGAGTATCGGTCGA,4.9
17,GACTCAGAAAAATATGTGGACTTCAAAGGTGCCTAGGGAGATTAGAGTATCGGTCGA,1.29
18,TTGCATAGGCATTGTCTTGAAAGATAAAGTGCCTAGGGAGATTAGAGTATCGGTCGA,0.627
19,CACCTGTGTCAACATGGACTTTGTTGTTTGGCCTAGGGAGATTAGAGTATCGGTCGA,4.33
20,GGGCAAATCTGAGGTCAAAGCTGTCAGAGAGCCTAGGGAGATTAGAGTATCGGTCGA,-0.198
21,TAATCAGCTTAAGCATACAGATTACATCTCGCCTAGGGAGATTAGAGTATCGGTCGA,-0.798

# Reference: paper PMC10726135, “HNF4α isoforms regulate the circadian balance between carbohydrate and lipid metabolism in the liver”
